From PubChem BioAssay (NCI) come the findings set out here.

Values joined by “and” are separate entries in the source; they are usually repeats but may differ in a detail not shown here. Equal entries are not always repeated. Compounds without any hit were thinned out: in the full panel of roughly 83,000, 20% have a hit.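 Results are percent growth after 48 hours of single-concentration exposure. 100 means growth as in untreated cells, lower positive values show inhibition; negative values down to -100 show cell death.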 Active and inactive are the calls of the source. Rule for the calls: active = growth percent below 10; inactive = the rest.

This assay deals with HL-60(TB) leukemia. Description: NCI-60 one-dose screen, 48 h (100 = growth as untreated, 0 = no growth, -100 = all killed). To be noted: 10 µM unless noted.
For the compound `C/C(=N\NC(=O)c1sc(=S)n(C)c1N)c1cc2ccccc2o1`, the growth was 26.6% (inactive).

On to `Cc1ccc(Cl)cc1NC(=O)N(C)CCO`, for which the growth was 92% (inactive).

Turning to `COc1cc(CNC(=O)/C=C/C=C/c2ccc3c(c2)OCO3)ccc1OCc1cn(-c2ccc(C)c(C)c2)nn1`, the growth was 84.4% (inactive).

`O=C(CCc1nnc(Cn2cnc3nc[nH]c3c2=O)o1)c1nc2ncccc2[nH]1`: the growth was 99.9% (inactive).

Take `COc1ccc(Cn2c(NCCN=C(N)N)nc(=O)n(Cc3ccc(F)cc3)c2=O)cc1`: the growth was 94.1% (inactive) and 96.9% (inactive).

For `Cc1cc(N2CCCCC2)nc(N(CCCNc2ccnc3cc(Cl)ccc23)Cc2ccco2)n1`, the growth was -43.6% (active).

In the case of `O=C(/C=C/c1ccc(Cl)s1)c1ccc(Cl)s1`, the growth is 119% (inactive) and 111% (inactive).

Consider `C=C(C)[C@@H]1CC[C@]2(COCCC#N)CC[C@]3(C)[C@H](CC[C@@H]4[C@@]5(C)Cc6c([nH]c7ccccc67)C(C)(C)[C@@H]5CC[C@]43C)[C@@H]12`, for which the growth was 101% (inactive).

`O=C(Cn1c(=O)sc2ccccc21)NNS(=O)(=O)c1ccccc1[N+](=O)[O-]`: the growth is 94.9% (inactive).

Consider `Cc1oc2nc[nH]c(=O)c2c1C(=O)/C=C/c1ccc(Cl)cc1`, for which the growth is -47.8% (active).

Turning to `Cc1ccc2c(c1)C(=O)/C(=C\Nc1ccc(C(N)=O)cc1)C(O)O2` (centres undefined), the growth is 130% (inactive).

Regarding `Nc1n[nH]c2ccc([C@@H]3Nc4cc5c(cc4[C@H]4C6CCC(C6)[C@@H]34)C(=O)NC5)cc12` (some centres undefined), the growth was -39.2% (active).

As for `COc1ccccc1C1OC2=Nc3cc(C)c(C)cc3NC2C1=O` (centres undefined), the growth is 102% (inactive).

Turning to `COc1ccc(-c2n[nH]nc2-c2cc(OC)c(OC)c(OC)c2)cc1`, the growth was -8.64% (active).

Turning to `COc1cc(NC(C)CCCN2C(=O)c3ccccc3C2=O)c2ncccc2c1OC` (centres undefined), the growth is -96.9% (active).

Turning to `O=C1Nc2ccc(Br)cc2/C1=N/c1nc(-c2ccccc2)cs1`, the growth is 73.1% (inactive).

For `CN1CCN(CCCOc2cccc3nc(Nc4ccc(Cl)c(C(F)(F)F)c4)ccc23)CC1`, the growth was 82.3% (inactive).

Turning to `O=C(OCc1ccc2cccc(O)c2n1)N1CCN(C(=O)c2cc3cc(F)ccc3[nH]2)CC1`, the growth is -35.8% (active).

Turning to `O=C(Nc1cccc(Cl)c1)Nc1cccc(Cn2c(=O)[nH]c3ccc(Oc4ncccn4)cc3c2=O)c1`, the growth was 45.3% (inactive).

Turning to `NC(=O)c1c(NC(=S)Nc2ccc(OC(F)(F)F)cc2)sc2c1CCC1(C2)OCCO1`, the growth was 94.2% (inactive).

In the case of `CCc1ccccc1-n1c(-c2ccc(Cl)cc2)cc(-c2ccc(Cl)cc2)c(C#N)c1=O`, the growth was 82.7% (inactive).

As to `CCN1CCC2(CC1)OC(c1ccccc1)C(c1ccccc1)O2` (centres undefined), the growth was 103% (inactive).

With `CC(=O)Nc1nc(C)c(C(=O)NN)s1`, the growth was 117% (inactive).

Take `CCCCCCNC(=O)Oc1ccc(/C(=C(/CC)Cc2ccccc2)c2ccc(OCCN(CC)CC)cc2)cc1`: the growth was 55.2% (inactive).

Take `Clc1ccc2c(c1)c(-c1ccccc1)nc1nncn12`: the growth is 112% (inactive).

On to `COC1(OC)N=C(N)C2(C#N)C3(C(=O)Nc4ccccc43)C12C#N` (centres undefined), for which the growth is 72.5% (inactive).

Regarding `COc1ccc2c(=O)cc(-c3ccccc3)[nH]c2c1`, the growth was 11.5% (inactive) and -29.9% (active).

Regarding `CCN(CC)CCCC(C)Nc1nc(-c2ccc(OC)cc2)nc2cc(Cl)ccc12` (centres undefined), the growth is 51.8% (inactive).

As for `Cc1ccc(C2C=C(c3ccc(Cl)cc3)N=C3SC=CN32)c(Br)c1` (centres undefined), the growth is 104% (inactive).

Take `C=CCc1cc(OC)c(O)c(OC)c1`: the growth is 109% (inactive).

On to `C=C1C(=O)O[C@H]2[C@H]1CC/C(COC(=O)Nc1nc3ccccc3[nH]1)=C\CC[C@@]1(C)O[C@@H]21`, for which the growth was 5.13% (active).

In the case of `N#Cc1c(-c2ccc(C(F)(F)F)cc2)cc(N2CC(O)C2)n2c1nc1ccccc12`, the growth was 118% (inactive).

In the case of `CN1CCN(Cn2nc(-c3cc(Cl)cc(Cl)c3Cl)n(/N=C/c3ccc(Cl)cc3)c2=S)CC1`, the growth was -38.6% (active).

As for `Cc1ccc(C(=O)N2C/C(=C/c3ccccc3)C(=O)/C(=C/c3ccccc3)C2)cc1`, the growth is 73.7% (inactive).

As to `CCN(CC)S(=O)(=O)c1cccc(-c2ccc3c(NC(=O)C4CC4)n[nH]c3c2)c1`, the growth is 10.3% [6.25 µM] (inactive).

`C=CCCCCOc1cccc(/C=C2\N=C3SCCCN3C2=O)c1`: the growth was 94.9% (inactive).

Take `C[C@@H]1CCC[C@H]1CC(N)C(=O)O` (some centres undefined): the growth was 112% (inactive).

In the case of `COc1ccc2occ(C3=C(c4c[nH]c5ccccc45)C(=O)N(O)C3=O)c2c1`, the growth was 97.3% (inactive).

In the case of `N=c1ccc2nc3c(cc(N)c4ccccc43)oc-2c1`, the growth is -48.4% (active).
